# PubChem BioAssay (NCI)
# Compounds without any hit were thinned out: in the full panel of roughly 83,000, 20% have a hit.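 Method: cells in 96-well plates; compound added at one concentration; 48 h incubation; percent growth measured; values under 10 scored active.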 A number with no mark means an inactive call. Calls of active or inactive are those of the source.
# Columns and labels:
# Assay in all cases: NCI-60 one-dose screen, 48 h (100 = growth as untreated, 0 = no growth, -100 = all killed)
# Conditions in all cases: 10 µM unless noted
# [1] = test system: SR leukemia
# [2] = test system: RPMI-8226 leukemia
# [3] = test system: OVCAR-8 ovarian
# [4] = test system: OVCAR-5 ovarian
# [5] = test system: OVCAR-4 ovarian
# [6] = test system: SK-OV-3 ovarian
# [7] = test system: IGROV1 ovarian
# [8] = test system: OVCAR-3 ovarian
# [9] = test system: HS 578T breast
# [10] = test system: NCI/ADR-RES ovarian
# [11] = test system: T-47D breast
# [12] = test system: BT-549 breast
# [13] = test system: MDA-MB-435 melanoma
# [14] = test system: SW-620 colon
# [15] = test system: MCF7 breast
# [16] = test system: HCT-116 colon
# [17] = test system: HCC-2998 colon
# [18] = test system: KM12 colon
SMILES,growth [1],growth [2],growth [3],growth [4],growth [5],growth [6],growth [7],growth [8],growth [9],growth [10],growth [11],growth [12],growth [13],growth [14],growth [15],growth [16],growth [17],growth [18]
COc1cnc2c(c1)C(=O)c1c-2n(CCCCl)c(=O)c2ccncc12,17.1%,41.9%,66.2%,116%,66.2%,89.3%,55.5%,2.98% (active),84.3%,59%,28.9%,56.8%,79.2%,36.3%,17.9%,40.4%,75.6%,67.8%
C=CC(=O)Nc1ccc(Oc2nccc(Nc3nnc(-c4ccc(C)cc4)s3)n2)cc1,36.2%,61.8%,81.4%,105%,99%,78%,62.5%,43%,67.4%,59.1%,89.2%,73.4%,0.25% (active),49.5%,80.6%,94.9%,110%,84%
N#CSc1c[nH]c2cccc(/C=C/C(=O)/C=C(O)/C=C/c3cccc4[nH]cc(SC#N)c34)c12,0.385% (active),-28.9% (active),-34.2% (active),-69.6% (active),-20.1% (active),-24% (active),-37.4% (active),-17.6% (active),22.8%,39.9%,-10.5% (active),-23.7% (active),-83.8% (active),-43% (active),-41.6% (active),-92% (active),-57.8% (active),-16.9% (active)
O=C(Nc1ccccc1[N+](=O)[O-])c1ccc(Cl)c(Cl)c1,92.3%,90.1%,95.5%,111%,81.4%,94.9%,87.2%,97%,87.8%,87.2%,54.9%,85.6%,102%,97.9%,52%,95%,110%,96.8%
Nc1nc(N)c2c(n1)NC(c1cccc(Nc3ccnc4cc(C(F)(F)F)ccc34)c1)CC(c1ccc(Br)cc1)=N2 (stereo unspecified),0.0412% (active),5.34% (active),66%,107%,77.5%,57.2%,58.8%,38.1%,68.4%,56.5%,68.9%,114%,-25.8% (active),31.1%,17.3%,16.2%,55.1%,28.3%
CN(CCC(=O)c1ccccc1)CCC(=O)c1ccccc1,49.9%,50.8%,93.2%,95.5%,103%,99.8%,95.3%,113%,100%,86.5%,113%,79.7%,102%,99.8%,70.2%,93.3%,93.3%,98.7%
c1ccc(CCNc2c3ccccc3nc3ccccc23)cc1,20.9%,19.5%,38.3%,53.4%,35%,62.6%,28%,71%,73.3%,33.5%,48.9%,73.6%,55.3%,28.3%,12.2%,16.5%,41.4%,57.4%
C#CC#CC#CC#CC#CC#CC#CC#CC[C@@H]1OC[C@@H](COC(=O)O[C@@H](C(=O)O[C@H]2C[C@@]3(O)[C@@H](OC(=O)c4ccccc4)[C@@H]4[C@]5(OC(C)=O)CO[C@@H]5C[C@H](O)[C@@]4(C)C(=O)[C@H](OC(C)=O)C(=C2C)C3(C)C)[C@@H](NC(=O)c2ccccc2)c2ccccc2)O1,3.63% (active),5.29% (active),94.7%,5.15% (active),83.9%,98.6%,19.3%,100%,94.1%,62.5%,91.3%,17%,101%,101%,13.6%,7.34% (active),-43.9% (active),96.6%
COc1ccc2c(c1)c(/C(O)=C1\COC(=O)C1=O)cn2Cc1ccc(F)cc1,136%,72.1%,111%,98%,97.1%,110%,44%,107%,109%,107%,114%,110%,109%,101%,107%,104%,108%,109%
C=C1C(=O)O[C@H]2[C@H]1CC/C(CNC(=O)c1c[nH]c3ccc(F)cc13)=C\CC[C@@]1(C)O[C@@H]21,-28.2% (active),-20.8% (active),-33.3% (active),19.6%,49%,81.7%,41.7%,-36.7% (active),44%,56.3%,-39.6% (active),13%,3.64% (active),-48.9% (active),-26.3% (active),-49.1% (active),-79.3% (active),42.4%
COc1ccc(-c2n[nH]c(=O)c3nc(NC(=S)Nc4ccc(Oc5ccccc5)cc4)sc23)cc1,81.6%,82.8%,86.5%,104%,95%,94.9%,104%,105%,97.7%,108%,81.9%,108%,97.3%,96.8%,96.8%,91.1%,105%,93.8%
N#Cc1c(Nc2ccc(N3CCOCC3)cc2)nc(SCC(=O)c2ccc(Br)cc2)nc1-c1ccccc1,101%,111%,101%,95.6%,105%,95%,107%,105%,105%,103%,102%,115%,109%,109%,94.8%,87.9%,100%,103%
CCN(CC)c1ccc(/C=N/NC(=O)Cc2ccc(Nc3ccnc(C(F)(F)F)c3)cc2)c(O)c1,19.7%,25.8%,28.8%,48.2%,20.9%,28%,25.1%,32.4%,37.7%,18.3%,27.6%,41.9%,23.9%,35.6%,20.9%,19.6%,26.9%,41%
O=C1NC(=O)/C(=C/c2c(-c3ccccc3)nc3sc(COc4ccccc4)nn23)S1,90.2%,84.4%,105%,115%,93.4%,105%,112%,110%,105%,100%,89.4%,92.8%,102%,105%,83.5%,89.3%,107%,100%
Cc1c(Cl)cccc1C(=O)Nc1nc2c(s1)CN(C(=O)c1ccc(C(F)(F)F)cc1)CC2,21.3%,10.6%,10.1%,57.5%,38.5%,36.4%,17.9%,0.113% (active),26.8%,5.22% (active),60.9%,24.8%,-12.4% (active),18.6%,17.3%,8.9% (active),28.4%,18.9%
N=C(N)c1ccc(-c2ccc(-c3ccccc3)s2)cc1,7.19% (active),-4.15% (active),38.1%,61.4%,45.8%,85.2%,60.2%,53.7%,87.8%,89.2%,44.5%,90.6%,12%,-46.2% (active),13.8%,-55.1% (active),-27.7% (active),-7.55% (active)
O=C(NCc1cccc(CNC(=O)Nc2nc3ccccc3[nH]2)c1)Nc1nc2ccccc2[nH]1,40.1%,-18.8% (active),-52.3% (active),-2.26% (active),-75.7% (active),-19% (active),13.7%,-42.3% (active),-15.3% (active),83.3%,15.9%,29.3%,-74.9% (active),-41.6% (active),-43.7% (active),-82.4% (active),17.9%,-41.9% (active)
